From PubChem BioAssay
Only some compounds are listed: those with a hit (about 31% of all), similar ones and a draw of the others.
CYP2C19 act: human CYP2C19 activators, primary screen, biochemical, luminescence; recombinant CYP2C19, luciferin-H EGE luminescence; hits give high values; 0 = fully inhibited enzyme, 1 = untreated enzyme; activation factor at 5 µM; 96,000 tested, under 10 active; AID 1025, 2008;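 active = activation factor of at least 2 at 5 µM in the primary screen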;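 note: 0 = wells with 2.5 mM tranylcypromine and 1 = vehicle-only wells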
Target sequence (P33261 whole entry, looked up): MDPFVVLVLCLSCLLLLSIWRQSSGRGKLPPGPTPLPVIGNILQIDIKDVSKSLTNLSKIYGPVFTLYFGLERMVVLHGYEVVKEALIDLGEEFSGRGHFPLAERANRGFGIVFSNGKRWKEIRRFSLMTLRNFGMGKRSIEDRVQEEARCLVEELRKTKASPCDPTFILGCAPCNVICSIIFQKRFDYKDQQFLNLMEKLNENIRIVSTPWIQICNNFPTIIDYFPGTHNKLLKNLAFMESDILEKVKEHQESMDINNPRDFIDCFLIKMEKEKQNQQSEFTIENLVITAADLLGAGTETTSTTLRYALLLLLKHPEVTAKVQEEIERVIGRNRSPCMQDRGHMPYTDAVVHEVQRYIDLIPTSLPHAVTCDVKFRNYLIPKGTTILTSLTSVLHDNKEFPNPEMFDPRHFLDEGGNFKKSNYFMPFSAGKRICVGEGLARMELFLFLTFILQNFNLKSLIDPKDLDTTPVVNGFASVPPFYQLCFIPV
CYP2C19 inhib: blockers of cytochrome P450 2C19 activity – biochemical, luminescence, ADME assay, primary screen. P33261. CYP2C19 Supersomes, luciferin-H EGE luminescence, 30 min. inhibition, % at 5 µM. actives 21% (n = 96,000);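 active = CYP2C19 inhibition above a set limit at 5 µM in the primary screen, cut at about 50% in these data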;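 note: plate controls were negative control wells for no effect and 2.5 mM tranylcypromine positive control for full effect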
CYP2C9 activ: human CYP2C9 activators, primary screen, biochemical, luminescence; recombinant CYP2C9, luciferin-H conversion; hits give high values; factor 1 = untreated enzyme, 0 = blocked; actives 1.4% (n = 96,000); AID 1024, 2008; Cytochrome P450 2C9 (Homo sapiens), P11712; activation factor at 5 µM;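 active = activation factor of 2 or more for CYP2C9 at a 5 µM dose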;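 note: 0 = sulfaphenazole-blocked wells and 1 = vehicle-only wells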
CYP2C9 inhib: blockers of cytochrome P450 2C9 activity – biochemical, luminescence, ADME assay, primary screen; P11712; CYP2C9 Supersomes, luciferin-H conversion; inhibition, % at 5 µM; actives 20% (n = 96,000); AID 777, 2007;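 active = blocking of liver enzyme CYP2C9 beyond about 50% at 5 µM, limit read from the data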
Active calls of the source: *.

SMILES	CYP2C19 act	CYP2C19 inhib	CYP2C9 activ	CYP2C9 inhib
CO/N=C/NC(=O)NOCc1ncc(C(F)(F)F)cc1Cl	0.6	39	1.2	-18
CC(Oc1cc(-c2ccccc2)cc2ccccc12)C(=O)N1CCOCC1 (stereo not given)	0.6	43	0.6	35
CCn1c(=O)cc(SCC(=O)NCc2ccco2)c2ccccc21	0.8	19	1.7	-74
CCOc1ccc(C(=O)N2CCC(C(=O)c3ccc4c(c3)OCCO4)CC2)cc1	0.2	85*	0.4	55*
COc1ccc(CNC(=O)C2CCCN(S(=O)(=O)c3c(C)n[nH]c3C)C2)cc1 (stereo not given)	1.1	-6	1.1	-11
CCCCC(=O)Nc1cccc(NC(=O)c2ccc(Br)o2)c1	0.3	70*	0.1	93*
Cn1c(=O)c(=O)n(C)c2cc(S(=O)(=O)N3CCN(C4CCCCC4)CC3)ccc21	1.1	-11	2.5*	-149
Cc1cc(C)c(S(=O)(=O)NCc2ccc3c(c2)cc(C)n3C)c(C)c1	1.3	-25	0.9	10
O=C(CN1C(=O)C2(OCCO2)c2ccccc21)c1ccc(Br)cc1	0.7	30	0.6	39
Cc1ccccc1-n1c(C)nnc1SCC(=O)N1CC(=O)Nc2ccccc21	0.3	70*	1.1	-15
Cc1c(Cl)cccc1NC(=O)c1cccc(OC(F)F)c1	0.3	72*	1	0
O=C(CSC1=NCCS1)Nc1ccc(S(=O)(=O)NC2CCCCC2)cc1	0.8	24	0.4	56*
Cc1ccccc1-c1noc(C23CC4CC(CC(C4)C2)C3)n1	1	0	1	-1
O=C(CSc1nc2ccccc2c(=O)n1Cc1ccco1)c1ccc(F)cc1	0.9	8	0.5	52*
CCCCC(SCC(=O)Nc1ccccc1)C(=O)O (stereo not given)	0.8	16	0.3	70*
COc1ccc(-n2c(CNC(=O)c3cc(OC)c(OC)c(OC)c3)n[nH]c2=S)cc1	1	4	1	-1
CCOC(=O)Cn1c(=O)oc2cc(S(=O)(=O)N3CCCc4ccccc43)ccc21	0.2	77*	0.2	77*
CCc1ccc(C(=O)Cn2ncc(Cl)c(Cl)c2=O)cc1	0.9	10	0.9	5
COc1ccc2cc(CN(CCc3ccccc3)Cc3nnnn3CC3CCCO3)c(=O)[nH]c2c1 (stereo not given)	0.6	44	0.4	63*
N#CC1=C(N)Oc2n[nH]c(-c3ccccc3)c2C1c1cccc(OC(=O)N2CCOCC2)c1 (stereo not given)	0.8	19	0.4	57*
Cc1ccsc1C(=O)Nc1ccc(C(=O)O)cc1	0.1	92*	0.4	57*
Cc1ccc(-c2c3c(=O)n(C)c(=O)n(C)c3cn2Cc2ccccn2)cc1	1	0	1.1	-15
COc1cc2c(cc1OC)C(C)N(C(=O)c1cc3ccccc3o1)CC2 (stereo not given)	0.6	42	0.7	33
O=C(Nc1ccc2c(c1)OCO2)OCc1ccccc1	0.1	92*	0.6	38
O=c1ccn(Cc2ccccc2)c(=O)n1Cc1ccccc1	0.2	78*	0.8	16
SMILES	CYP2C19 act	CYP2C19 inhib	CYP2C9 activ	CYP2C9 inhib
COc1ccc(-c2nnc(-c3ccc(Br)o3)o2)cc1OC	0.4	56*	0.7	31
COc1ccc(C(C)=O)cc1COC(=O)Cc1n[nH]c(=O)c2ccccc12	0.6	42	0.6	44
COc1cc(S(=O)(=O)N2CCN(C)CC2)c(OC)cc1Br	0.9	8	1.4	-36
Cn1nc(-c2ccc(OCC(=O)Nc3ccccc3)cc2)c2ccccc2c1=O	0.2	81*	0.3	68*
Cc1cccc(C(=O)NCCN(C)C)c1	1	-1	1	2
c1ccc2c(-n3cccn3)cccc2c1	0.8	23	1.1	-7
CCOC(=O)c1c(N)sc2c1CCS(=O)(=O)C2	0.9	6	0.9	6
CCC(=NCCN1CCNCC1)C1=C(O)CC(C)(C)CC1=O	1.2	-18	1.2	-22
N#CC1=C(N)Oc2cc(N)ccc2C1C1CC=CCC1 (stereo not given)	0.1	89*	0.2	76*
CC(=O)c1cccc(NC(=O)CN(c2ccccc2F)S(C)(=O)=O)c1	0.5	54*	0.5	49
CCN(CC)C(=O)c1cccc(-c2ccc(OC)cc2)c1	0.3	69*	0.6	45
O=c1nc2scc(-c3ccccc3)n2c2ccccc12	0.8	16	1	2
Cc1nnc(C)n1/N=C/c1cccnc1	1	-3	1	2
COc1ccc(S(=O)(=O)N(C)CC(=O)N2CCCCC2)cc1Cl	0.5	48	1.7	-68
CCCCNC(=O)CCn1c(=O)c2ccccc2n(CC(=O)N2CC(C)CC(C)C2)c1=O (stereo not given)	0.6	39	0	95*
O=c1[nH]c2cccc(Cl)c2n(CCNc2ncc(C(F)(F)F)cc2Cl)c1=O	0.4	61*	0.6	36
